We go through nine sequences from paper PMC7862700, “An all-to-all approach to the identification of sequence-specific readers for epigenetic DNA modifications on cytosine”.

What all share (test): DAPPL (digital affinity profiling via proximity ligation, sequencing); 10 mM Tris-HCl pH 7.5, 50 mM NaCl, 1 mM DTT, 4% glycerol, room temperature, 30 min; GST-TFs on glutathione beads, 16-mer random dsDNA library, 0.1% formaldehyde crosslink after washing; high values mean tight binding
What all share (conditions): protein: recombinant; tags: N-terminal GST; dsDNA, one strand shown

One test addresses T1, ERF (Homo sapiens, UniProt P50548 1-548).
T1 sequence: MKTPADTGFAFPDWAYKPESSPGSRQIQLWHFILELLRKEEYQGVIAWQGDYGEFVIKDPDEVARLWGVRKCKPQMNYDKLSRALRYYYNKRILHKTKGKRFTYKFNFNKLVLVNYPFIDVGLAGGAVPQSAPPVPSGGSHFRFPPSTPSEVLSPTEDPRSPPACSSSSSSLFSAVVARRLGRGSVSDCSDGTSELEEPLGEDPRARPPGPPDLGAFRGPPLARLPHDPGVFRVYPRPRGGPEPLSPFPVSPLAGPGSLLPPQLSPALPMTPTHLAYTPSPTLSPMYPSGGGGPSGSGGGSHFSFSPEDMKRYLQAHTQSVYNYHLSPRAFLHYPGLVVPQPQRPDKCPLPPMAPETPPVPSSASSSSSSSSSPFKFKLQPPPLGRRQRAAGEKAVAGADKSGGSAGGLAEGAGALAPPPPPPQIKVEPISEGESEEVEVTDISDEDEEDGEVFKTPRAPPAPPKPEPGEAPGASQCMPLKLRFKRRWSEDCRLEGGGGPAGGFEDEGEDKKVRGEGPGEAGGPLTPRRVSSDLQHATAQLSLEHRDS
Put shortly: (§1)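 Binding signal is each hexamer's read frequency for a factor divided by its frequency in the tag-only sample. The factors were GST-fused human transcription factors from yeast, captured on glutathione beads, DNA-barcoded and pooled with that sample. Pools were incubated with 200 nmole of a random double-stranded 16-mer DNA library in Tris/NaCl/DTT/glycerol buffer at room temperature for 30 min, then washed, crosslinked with 0.1% formaldehyde, proximity-ligated with BsaI/T4 ligase (1 h, 37 °C), PCR-amplified and sequenced on an Illumina NextSeq500.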

A further test deals with T2, ETV3L (Homo sapiens, UniProt Q6ZN32 1-361).
T2 sequence: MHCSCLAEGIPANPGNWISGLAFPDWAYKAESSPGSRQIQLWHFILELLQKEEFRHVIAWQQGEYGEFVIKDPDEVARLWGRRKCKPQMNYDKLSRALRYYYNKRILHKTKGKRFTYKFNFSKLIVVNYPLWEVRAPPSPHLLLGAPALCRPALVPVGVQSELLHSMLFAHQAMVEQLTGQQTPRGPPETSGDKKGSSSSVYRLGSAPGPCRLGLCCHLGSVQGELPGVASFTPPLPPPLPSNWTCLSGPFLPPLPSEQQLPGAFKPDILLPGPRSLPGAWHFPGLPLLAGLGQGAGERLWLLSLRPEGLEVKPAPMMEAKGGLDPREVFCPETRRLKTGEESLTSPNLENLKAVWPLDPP
Put shortly:
as §1

The target of a further test is T3, ETS2 (Homo sapiens, UniProt P15036 1-469).
T3 sequence: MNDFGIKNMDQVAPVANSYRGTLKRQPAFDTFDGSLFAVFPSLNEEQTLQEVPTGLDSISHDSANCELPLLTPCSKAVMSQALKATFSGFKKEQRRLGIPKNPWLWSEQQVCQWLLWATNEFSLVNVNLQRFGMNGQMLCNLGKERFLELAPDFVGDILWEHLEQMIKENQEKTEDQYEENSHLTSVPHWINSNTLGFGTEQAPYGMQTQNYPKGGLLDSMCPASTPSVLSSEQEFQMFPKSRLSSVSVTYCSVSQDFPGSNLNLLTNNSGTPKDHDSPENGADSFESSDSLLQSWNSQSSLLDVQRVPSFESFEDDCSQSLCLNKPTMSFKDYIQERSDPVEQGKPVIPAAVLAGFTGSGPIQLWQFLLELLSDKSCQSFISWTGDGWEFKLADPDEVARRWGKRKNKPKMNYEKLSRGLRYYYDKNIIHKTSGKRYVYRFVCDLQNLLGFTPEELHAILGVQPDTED
Put shortly: as §1

The next test concerns the target T4, SPDEF (Homo sapiens, UniProt O95238 1-335).
T4 sequence: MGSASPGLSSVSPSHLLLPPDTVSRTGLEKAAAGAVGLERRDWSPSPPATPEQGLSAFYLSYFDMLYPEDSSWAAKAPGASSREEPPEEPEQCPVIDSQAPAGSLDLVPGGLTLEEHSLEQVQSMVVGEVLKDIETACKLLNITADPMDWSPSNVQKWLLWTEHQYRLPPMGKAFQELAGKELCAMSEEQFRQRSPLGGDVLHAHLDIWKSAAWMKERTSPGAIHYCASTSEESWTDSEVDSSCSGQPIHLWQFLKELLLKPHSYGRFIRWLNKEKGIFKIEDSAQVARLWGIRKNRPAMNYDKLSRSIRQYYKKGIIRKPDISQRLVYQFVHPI
Put shortly: as §1

For a further test, the target named is T5, ETV7 (Homo sapiens, UniProt Q9Y603 1-341).
T5 sequence: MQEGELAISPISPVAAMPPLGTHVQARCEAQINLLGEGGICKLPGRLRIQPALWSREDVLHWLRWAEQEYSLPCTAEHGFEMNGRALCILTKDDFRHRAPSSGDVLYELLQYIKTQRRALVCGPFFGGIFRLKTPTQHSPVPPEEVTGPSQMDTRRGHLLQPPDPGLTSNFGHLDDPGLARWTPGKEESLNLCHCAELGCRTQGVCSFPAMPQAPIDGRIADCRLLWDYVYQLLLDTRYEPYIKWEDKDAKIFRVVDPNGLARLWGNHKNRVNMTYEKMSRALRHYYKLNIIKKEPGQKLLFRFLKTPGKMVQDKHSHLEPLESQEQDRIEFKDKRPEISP
The gist of the method: as §1

The target of the next test is T6, ELF5 (Homo sapiens, UniProt Q9UKW6-2 1-255).
T6 sequence: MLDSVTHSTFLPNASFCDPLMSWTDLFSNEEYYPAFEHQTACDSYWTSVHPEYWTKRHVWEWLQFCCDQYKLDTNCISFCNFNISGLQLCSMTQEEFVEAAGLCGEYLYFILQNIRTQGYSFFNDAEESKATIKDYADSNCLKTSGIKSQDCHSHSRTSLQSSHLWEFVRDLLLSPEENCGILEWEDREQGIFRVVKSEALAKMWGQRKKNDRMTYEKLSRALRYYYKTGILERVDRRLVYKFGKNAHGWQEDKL
Put shortly: as §1

A further test concerns the target T7, ETV3 (Homo sapiens, UniProt P41162-2 1-143).
T7 sequence: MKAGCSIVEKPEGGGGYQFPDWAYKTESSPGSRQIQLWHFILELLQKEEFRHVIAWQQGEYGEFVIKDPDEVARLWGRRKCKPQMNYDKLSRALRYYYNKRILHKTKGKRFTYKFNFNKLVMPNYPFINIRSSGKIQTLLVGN
Put shortly: as §1

The next test addresses ETV6 (Homo sapiens, UniProt P41212 1-452). The gist of the method:
as §1

ETV6, sequence (P41212 whole entry): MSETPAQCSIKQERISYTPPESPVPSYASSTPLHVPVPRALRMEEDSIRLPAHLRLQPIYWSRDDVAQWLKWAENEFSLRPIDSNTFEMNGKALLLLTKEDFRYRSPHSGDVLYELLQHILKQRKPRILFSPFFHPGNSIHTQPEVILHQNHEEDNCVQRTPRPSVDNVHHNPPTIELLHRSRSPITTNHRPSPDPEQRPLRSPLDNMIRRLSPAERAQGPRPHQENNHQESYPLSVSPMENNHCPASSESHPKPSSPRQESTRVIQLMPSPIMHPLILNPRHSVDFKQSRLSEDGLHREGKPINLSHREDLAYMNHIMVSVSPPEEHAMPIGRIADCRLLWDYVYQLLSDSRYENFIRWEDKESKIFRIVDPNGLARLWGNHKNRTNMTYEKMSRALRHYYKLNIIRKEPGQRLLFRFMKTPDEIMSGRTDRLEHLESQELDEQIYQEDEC

Regarding CTCCGC, the binding signal with ERF is 1.47 fold enrichment (6-mer frequency, TF over GST control); with ETV3L, 1.56 fold enrichment (6-mer frequency, TF over GST control); with ETS2, 1.52 fold enrichment (6-mer frequency, TF over GST control); with SPDEF, 1.54 fold enrichment (6-mer frequency, TF over GST control); with ETV7, 1.31 fold enrichment (6-mer frequency, TF over GST control); in the test with ELF5, 1.48 fold enrichment (6-mer frequency, TF over GST control). The binding signal was 1.59 fold enrichment (6-mer frequency, TF over GST control) with ETV3 and 1.44 fold enrichment (6-mer frequency, TF over GST control) in the test with ETV6.
Regarding TGCGAC, the binding signal is 1.22 fold enrichment (6-mer frequency, TF over GST control) in the test with ERF; 1.32 fold enrichment (6-mer frequency, TF over GST control) with ETV3L; 1.19 fold enrichment (6-mer frequency, TF over GST control) with ETS2; 1.15 fold enrichment (6-mer frequency, TF over GST control) in the test with SPDEF; 1.29 fold enrichment (6-mer frequency, TF over GST control) in the test with ETV7; 1.2 fold enrichment (6-mer frequency, TF over GST control) with ELF5. Moreover, the binding signal is 1.27 fold enrichment (6-mer frequency, TF over GST control) with ETV3 and 1.28 fold enrichment (6-mer frequency, TF over GST control) with ETV6.
Turning to GAATTG, the binding signal is 1.1 fold enrichment (6-mer frequency, TF over GST control) with ERF; 1.07 fold enrichment (6-mer frequency, TF over GST control) in the test with ETV3L; 1.13 fold enrichment (6-mer frequency, TF over GST control) with ETS2; 1.14 fold enrichment (6-mer frequency, TF over GST control) with SPDEF; 1.22 fold enrichment (6-mer frequency, TF over GST control) with ETV7; 1.13 fold enrichment (6-mer frequency, TF over GST control) with ELF5. Further, the binding signal in the test with ETV3 was 1.03 fold enrichment (6-mer frequency, TF over GST control); with ETV6, 1.06 fold enrichment (6-mer frequency, TF over GST control).
With CTTCTA, the binding signal in the test with ERF was 1.5 fold enrichment (6-mer frequency, TF over GST control); in the test with ETV3L, 1.35 fold enrichment (6-mer frequency, TF over GST control); with ETS2, 1.53 fold enrichment (6-mer frequency, TF over GST control); in the test with SPDEF, 1.3 fold enrichment (6-mer frequency, TF over GST control); with ETV7 it was 1.43 fold enrichment (6-mer frequency, TF over GST control); with ELF5, 1.39 fold enrichment (6-mer frequency, TF over GST control). For the same sequence, the binding signal in the test with ETV3 was 1.2 fold enrichment (6-mer frequency, TF over GST control); with ETV6, 1.4 fold enrichment (6-mer frequency, TF over GST control).
Consider GTCTCT, for which the binding signal with ERF is 1.16 fold enrichment (6-mer frequency, TF over GST control); with ETV3L, 1.35 fold enrichment (6-mer frequency, TF over GST control); with ETS2, 1.32 fold enrichment (6-mer frequency, TF over GST control); in the test with SPDEF, 1.15 fold enrichment (6-mer frequency, TF over GST control); with ETV7, 1.02 fold enrichment (6-mer frequency, TF over GST control); in the test with ELF5, 1.11 fold enrichment (6-mer frequency, TF over GST control). The binding signal in the test with ETV3 is 1.27 fold enrichment (6-mer frequency, TF over GST control); with ETV6, 1.19 fold enrichment (6-mer frequency, TF over GST control).
As for GTCCAT, the binding signal with ERF was 1.08 fold enrichment (6-mer frequency, TF over GST control); with ETV3L, 1.24 fold enrichment (6-mer frequency, TF over GST control); with ETS2, 1.04 fold enrichment (6-mer frequency, TF over GST control); with SPDEF it was 1.02 fold enrichment (6-mer frequency, TF over GST control); in the test with ETV7, 1.14 fold enrichment (6-mer frequency, TF over GST control); in the test with ELF5, 1.07 fold enrichment (6-mer frequency, TF over GST control). The binding signal with ETV3 was 1.11 fold enrichment (6-mer frequency, TF over GST control); in the test with ETV6 it was 1.07 fold enrichment (6-mer frequency, TF over GST control).
As to CTGGCA, the binding signal in the test with ERF is 1.28 fold enrichment (6-mer frequency, TF over GST control); in the test with ETV3L, 1.27 fold enrichment (6-mer frequency, TF over GST control); with ETS2 it was 1.25 fold enrichment (6-mer frequency, TF over GST control); in the test with SPDEF, 1.13 fold enrichment (6-mer frequency, TF over GST control); with ETV7, 1.4 fold enrichment (6-mer frequency, TF over GST control); in the test with ELF5, 1.19 fold enrichment (6-mer frequency, TF over GST control). Further, the binding signal with ETV3 is 1.2 fold enrichment (6-mer frequency, TF over GST control); with ETV6, 1.28 fold enrichment (6-mer frequency, TF over GST control).
With CTCTCC, the binding signal was 1.43 fold enrichment (6-mer frequency, TF over GST control) in the test with ERF; 1.44 fold enrichment (6-mer frequency, TF over GST control) in the test with ETV3L; 1.43 fold enrichment (6-mer frequency, TF over GST control) with ETS2; 1.22 fold enrichment (6-mer frequency, TF over GST control) with SPDEF; 1.31 fold enrichment (6-mer frequency, TF over GST control) in the test with ETV7; 1.37 fold enrichment (6-mer frequency, TF over GST control) with ELF5. Further, the binding signal in the test with ETV3 was 1.45 fold enrichment (6-mer frequency, TF over GST control); in the test with ETV6 it was 1.37 fold enrichment (6-mer frequency, TF over GST control).
In the case of AAGAAC, the binding signal with ERF was 1.08 fold enrichment (6-mer frequency, TF over GST control); with ETV3L, 1.13 fold enrichment (6-mer frequency, TF over GST control); with ETS2 it was 1.18 fold enrichment (6-mer frequency, TF over GST control); in the test with SPDEF, 1.23 fold enrichment (6-mer frequency, TF over GST control); with ETV7, 1.25 fold enrichment (6-mer frequency, TF over GST control); in the test with ELF5, 1.21 fold enrichment (6-mer frequency, TF over GST control). Further, the binding signal in the test with ETV3 was 1.11 fold enrichment (6-mer frequency, TF over GST control); with ETV6, 1.27 fold enrichment (6-mer frequency, TF over GST control).
